In the supplement of paper PMC10849652:
Of roughly 7,900 targets only a part is listed; those with a hit were picked by preference. About 0.6% of all pairs of compound and target were hits.

Legend:
Test in all cases: log2 fold change, soluble protein after heating vs DMSO (PISA); higher = thermal stabilisation; K562 cells, 10 uM, 30 min; active = over 0.2 and 3.5 SD of the protein, either way, in both replicates (recomputed)
[1] = compound: CS(=O)(=O)c1ccc(-c2cnc(N)c(C(=O)Nc3ccccc3)n2)cc1
How it was run: (§1)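 K562 cells at 2×10^6 cells/mL were treated for 30 min with 10 μM compound, and aliquots were heated for 3 min over 48°C-58°C before pooling. Extraction used PBS with 0.5% NP-40 at 4°C, and soluble protein was the supernatant after 21,000xg for 90 min, measured by TMTpro 16plex LC-MS/MS with channel sums equalised. Thermal stability values, relative to control samples and from duplicates, are log2 fold changes.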

crizotinib = compound: C[C@@H](Oc1cc(-c2cnn(C3CCNCC3)c2)cnc1N)c1c(Cl)ccc(F)c1Cl [crizotinib]
How it was run: as §1

[2] = compound: C[C@@H]1COCCN1C2=NC(=NC(=C2)C3(CC3)S(=O)(=O)C)C4=C5C=CNC5=CC=C4
How it was run: as §1

[3] = compound: C[C@H](C1=CC=C(C=C1)C(=O)NC2=C3C=CNC3=NC=C2)N
How it was run: as §1

duvelisib = compound: C[C@H](Nc1ncnc2nc[nH]c12)c1cc2cccc(Cl)c2c(=O)n1-c1ccccc1 [duvelisib]
How it was run: as §1

gandotinib = compound: Cc1cc(Nc2cc(CN3CCOCC3)c3nc(C)c(Cc4ccc(Cl)cc4F)n3n2)n[nH]1 [gandotinib]
How it was run: as §1

tozasertib = compound: Cc1cc(Nc2cc(N3CCN(C)CC3)nc(Sc3ccc(NC(=O)C4CC4)cc3)n2)n[nH]1 [tozasertib]
How it was run: as §1

[4] = compound: Cc1cc(SCc2sc(-c3ccc(C(F)(F)F)cc3)nc2C)ccc1OCC(=O)O
How it was run: as §1

doramapimod = compound: Cc1ccc(-n2nc(C(C)(C)C)cc2NC(=O)Nc2ccc(OCCN3CCOCC3)c3ccccc23)cc1 [doramapimod]
How it was run: as §1

ispinesib = compound: Cc1ccc(C(=O)N(CCCN)[C@@H](c2nc3cc(Cl)ccc3c(=O)n2Cc2ccccc2)C(C)C)cc1 [ispinesib]
How it was run: as §1

Measured: log2 fold change

DHFR (UniProt P00374)
UniProt P00374, sequence (P00374 whole entry, looked up): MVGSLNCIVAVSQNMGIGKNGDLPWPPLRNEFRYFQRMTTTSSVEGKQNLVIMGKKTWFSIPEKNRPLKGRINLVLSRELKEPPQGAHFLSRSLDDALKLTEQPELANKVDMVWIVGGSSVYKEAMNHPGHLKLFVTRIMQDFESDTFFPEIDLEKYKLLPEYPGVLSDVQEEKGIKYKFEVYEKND
active: crizotinib 0.956 | duvelisib 0.604
inactive: [1] -0.009 | [2] -0.015 | [3] 0.239 | gandotinib -0.194 | tozasertib -0.151 | [4] 0.048 | doramapimod 0.179 | ispinesib -0.207

EIF4G1 isoform 8 (UniProt Q04637)
inactive: [1] -0.21 | crizotinib -0.314 | [2] -0.206 | [3] 0.109 | duvelisib -0.1 | gandotinib -0.032 | tozasertib 0.008 | [4] 0.149 | doramapimod 0.032 | ispinesib -0.324

DHX16 (UniProt O60231)
inactive: [1] 0.023 | crizotinib -0.013 | [2] 0.182 | [3] -0.03 | duvelisib -0.013 | gandotinib -0.06 | tozasertib -0.02 | [4] 0.053 | doramapimod -0.018 | ispinesib -0.01

DPH5 isoform 5 (UniProt Q9H2P9)
UniProt Q9H2P9, sequence (Q9H2P9 whole entry, looked up): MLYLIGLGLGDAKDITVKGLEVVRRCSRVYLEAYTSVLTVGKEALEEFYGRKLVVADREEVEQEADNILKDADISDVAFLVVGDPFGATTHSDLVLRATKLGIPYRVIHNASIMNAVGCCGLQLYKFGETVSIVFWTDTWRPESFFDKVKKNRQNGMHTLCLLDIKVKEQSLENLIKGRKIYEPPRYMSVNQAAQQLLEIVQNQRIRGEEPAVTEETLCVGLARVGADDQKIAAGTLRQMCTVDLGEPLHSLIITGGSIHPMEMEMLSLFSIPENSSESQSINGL
inactive: [1] 0.017 | crizotinib 0.092 | [2] 0.072 | [3] -0.046 | duvelisib 0.077 | gandotinib -0.011 | tozasertib -0.01 | [4] -0.01 | doramapimod -0.025 | ispinesib 0.076

FAM3A (UniProt P98173)
inactive: [1] 0.01 | crizotinib -0.071 | [2] 0.07 | [3] 0.01 | duvelisib 0.006 | gandotinib 0.014 | tozasertib -0.025 | [4] -0.075 | doramapimod 0.009 | ispinesib -0.065

CTU1 (UniProt Q7Z7A3)
UniProt Q7Z7A3, sequence (Q7Z7A3 whole entry, looked up): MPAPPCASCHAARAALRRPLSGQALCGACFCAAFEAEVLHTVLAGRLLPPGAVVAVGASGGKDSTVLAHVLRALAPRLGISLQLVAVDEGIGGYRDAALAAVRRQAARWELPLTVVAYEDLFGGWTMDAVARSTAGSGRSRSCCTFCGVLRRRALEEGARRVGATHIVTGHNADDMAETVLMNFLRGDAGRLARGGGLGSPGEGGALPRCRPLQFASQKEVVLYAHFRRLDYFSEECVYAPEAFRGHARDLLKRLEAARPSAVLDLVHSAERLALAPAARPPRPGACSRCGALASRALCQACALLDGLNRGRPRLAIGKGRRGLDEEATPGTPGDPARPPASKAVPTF
inactive: [1] 0.005 | crizotinib -0.132 | [2] 0.081 | [3] -0.032 | duvelisib -0.012 | gandotinib -0.015 | tozasertib -0.026 | [4] 0.058 | doramapimod -0.049 | ispinesib -0.082

EDC3 (UniProt Q96F86)
UniProt Q96F86, sequence (Q96F86 whole entry, looked up): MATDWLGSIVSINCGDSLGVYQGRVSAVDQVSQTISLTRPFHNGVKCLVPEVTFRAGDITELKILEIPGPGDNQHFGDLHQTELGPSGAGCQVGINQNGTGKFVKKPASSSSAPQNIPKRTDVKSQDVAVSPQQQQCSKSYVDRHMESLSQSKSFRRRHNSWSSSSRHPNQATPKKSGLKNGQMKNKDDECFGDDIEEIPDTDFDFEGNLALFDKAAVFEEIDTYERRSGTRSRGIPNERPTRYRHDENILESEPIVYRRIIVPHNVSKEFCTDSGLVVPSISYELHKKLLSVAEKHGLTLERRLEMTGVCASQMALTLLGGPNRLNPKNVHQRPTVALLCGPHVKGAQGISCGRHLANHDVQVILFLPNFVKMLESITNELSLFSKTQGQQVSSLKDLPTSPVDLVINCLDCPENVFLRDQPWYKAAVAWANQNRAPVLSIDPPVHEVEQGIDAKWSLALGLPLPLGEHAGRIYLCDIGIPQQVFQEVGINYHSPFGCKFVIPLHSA
inactive: [1] 0.002 | crizotinib -0.237 | [3] -0.014 | duvelisib -0.14 | gandotinib -0.023 | tozasertib -0.025 | [4] 0.066 | doramapimod 0.05 | ispinesib -0.121
active: [2] -0.439

EXOC2 (UniProt Q96KP1)
UniProt Q96KP1, sequence (Q96KP1 whole entry, looked up): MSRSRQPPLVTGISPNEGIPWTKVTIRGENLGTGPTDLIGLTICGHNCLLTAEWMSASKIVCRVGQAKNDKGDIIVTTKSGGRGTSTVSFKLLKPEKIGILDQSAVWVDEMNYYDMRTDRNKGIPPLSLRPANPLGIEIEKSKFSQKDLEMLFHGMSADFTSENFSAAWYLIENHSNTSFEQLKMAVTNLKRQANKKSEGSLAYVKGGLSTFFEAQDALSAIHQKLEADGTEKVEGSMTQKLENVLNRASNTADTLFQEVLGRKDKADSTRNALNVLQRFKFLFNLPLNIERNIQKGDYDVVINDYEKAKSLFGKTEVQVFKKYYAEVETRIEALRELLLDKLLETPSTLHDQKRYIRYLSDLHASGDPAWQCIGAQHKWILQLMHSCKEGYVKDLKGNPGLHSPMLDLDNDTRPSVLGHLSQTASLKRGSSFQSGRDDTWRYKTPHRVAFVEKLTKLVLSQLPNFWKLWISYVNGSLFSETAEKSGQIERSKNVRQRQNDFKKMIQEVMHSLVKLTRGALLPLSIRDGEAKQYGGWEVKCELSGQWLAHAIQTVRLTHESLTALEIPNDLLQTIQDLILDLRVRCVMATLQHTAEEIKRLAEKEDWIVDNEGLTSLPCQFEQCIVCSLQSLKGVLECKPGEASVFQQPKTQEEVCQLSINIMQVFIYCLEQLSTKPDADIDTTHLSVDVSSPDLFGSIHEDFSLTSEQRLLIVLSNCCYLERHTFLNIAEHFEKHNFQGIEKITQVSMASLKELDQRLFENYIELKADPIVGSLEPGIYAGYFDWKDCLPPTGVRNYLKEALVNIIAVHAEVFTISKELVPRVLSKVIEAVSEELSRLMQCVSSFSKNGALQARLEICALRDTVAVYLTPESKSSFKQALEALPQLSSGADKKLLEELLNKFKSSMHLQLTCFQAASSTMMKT
active: ispinesib -0.394
inactive: [1] 0.006 | crizotinib -0.308 | [2] -0.112 | [3] 0.101 | duvelisib -0.081 | gandotinib 0.009 | tozasertib 0.017 | [4] 0.119 | doramapimod 0.06

DNAJB1 (UniProt P25685)
inactive: [1] -0.004 | crizotinib -0.004 | [2] 0.084 | [3] 0 | duvelisib 0.045 | gandotinib -0.041 | tozasertib -0.001 | [4] 0.059 | doramapimod -0.018 | ispinesib 0.019

DYNC1I2 isoform 5 (UniProt Q13409)
UniProt Q13409, sequence (Q13409 whole entry, looked up): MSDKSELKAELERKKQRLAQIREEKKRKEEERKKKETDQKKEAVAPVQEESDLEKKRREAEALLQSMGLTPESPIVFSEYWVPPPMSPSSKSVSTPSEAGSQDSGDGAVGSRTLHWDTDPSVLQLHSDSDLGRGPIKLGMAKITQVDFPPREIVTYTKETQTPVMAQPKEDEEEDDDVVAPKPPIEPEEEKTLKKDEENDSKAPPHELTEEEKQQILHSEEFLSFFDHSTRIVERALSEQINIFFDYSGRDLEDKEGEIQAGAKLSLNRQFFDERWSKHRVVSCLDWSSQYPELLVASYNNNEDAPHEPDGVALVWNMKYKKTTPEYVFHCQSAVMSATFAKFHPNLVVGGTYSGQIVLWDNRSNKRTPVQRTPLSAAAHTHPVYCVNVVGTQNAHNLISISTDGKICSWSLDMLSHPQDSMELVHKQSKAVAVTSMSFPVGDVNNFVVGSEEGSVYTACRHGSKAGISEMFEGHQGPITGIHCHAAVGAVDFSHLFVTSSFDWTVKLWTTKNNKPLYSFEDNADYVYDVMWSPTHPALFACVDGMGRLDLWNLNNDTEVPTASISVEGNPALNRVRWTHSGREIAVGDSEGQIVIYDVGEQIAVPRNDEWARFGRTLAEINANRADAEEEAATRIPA
inactive: [1] 0.026 | crizotinib 0.055 | [2] -0.035 | [3] -0.007 | duvelisib 0.019 | gandotinib 0.027 | tozasertib -0.022 | [4] -0.007 | doramapimod -0.011 | ispinesib 0.028

FAM177A1 isoform 2 (UniProt Q8N128)
UniProt Q8N128, sequence (Q8N128 whole entry, looked up): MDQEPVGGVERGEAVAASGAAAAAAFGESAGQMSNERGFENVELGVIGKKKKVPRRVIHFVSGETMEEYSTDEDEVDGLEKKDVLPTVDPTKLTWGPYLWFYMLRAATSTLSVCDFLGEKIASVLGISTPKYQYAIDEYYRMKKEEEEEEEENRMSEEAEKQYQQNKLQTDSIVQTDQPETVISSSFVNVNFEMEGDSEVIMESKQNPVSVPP
inactive: [1] 0.018 | crizotinib -0.109 | [2] 0.059 | [3] -0.063 | duvelisib 0.012 | gandotinib -0.102 | tozasertib -0.072 | [4] -0.027 | doramapimod -0.012 | ispinesib -0.082

CTSB (UniProt P07858)
active: crizotinib -0.508 | ispinesib -0.403
inactive: [1] 0.048 | [2] 0.057 | [3] -0.042 | duvelisib 0.016 | gandotinib 0.006 | tozasertib -0.006 | [4] 0.015 | doramapimod -0.014

CYFIP1 (UniProt Q7L576)
inactive: [1] 0.038 | crizotinib -0.029 | [2] 0.063 | [3] -0.042 | duvelisib 0.031 | gandotinib -0.079 | tozasertib 0 | [4] 0.038 | doramapimod -0.026 | ispinesib 0.031

DTWD1 (UniProt Q8N5C7)
UniProt Q8N5C7, sequence (Q8N5C7 whole entry, looked up): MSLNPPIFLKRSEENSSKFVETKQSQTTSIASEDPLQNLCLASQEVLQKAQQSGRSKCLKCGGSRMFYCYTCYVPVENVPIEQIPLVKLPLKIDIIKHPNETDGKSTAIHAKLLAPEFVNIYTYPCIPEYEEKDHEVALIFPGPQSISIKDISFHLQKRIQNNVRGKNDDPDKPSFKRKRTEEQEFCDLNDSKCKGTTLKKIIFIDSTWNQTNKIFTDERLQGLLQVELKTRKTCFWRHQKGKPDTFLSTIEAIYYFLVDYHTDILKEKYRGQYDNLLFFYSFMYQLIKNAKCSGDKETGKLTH
inactive: [1] 0.053 | crizotinib 0.067 | [2] 0.061 | [3] 0.014 | duvelisib 0.015 | gandotinib 0.098 | tozasertib 0.029 | [4] 0.012 | doramapimod 0.009 | ispinesib -0.001

DTNBP1 (UniProt Q96EV8)
UniProt Q96EV8, sequence (Q96EV8 whole entry, looked up): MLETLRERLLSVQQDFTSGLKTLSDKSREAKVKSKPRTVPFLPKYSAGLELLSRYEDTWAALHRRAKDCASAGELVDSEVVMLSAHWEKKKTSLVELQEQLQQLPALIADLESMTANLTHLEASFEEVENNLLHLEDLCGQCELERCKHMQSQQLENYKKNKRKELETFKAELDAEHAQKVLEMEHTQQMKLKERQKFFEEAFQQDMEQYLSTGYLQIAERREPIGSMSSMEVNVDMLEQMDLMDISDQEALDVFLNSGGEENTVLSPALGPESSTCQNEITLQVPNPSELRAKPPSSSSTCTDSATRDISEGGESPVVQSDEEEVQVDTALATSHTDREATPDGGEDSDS
inactive: [1] 0.093 | crizotinib 0 | [2] 0.079 | [3] -0.014 | duvelisib -0.012 | gandotinib -0.104 | tozasertib -0.034 | [4] 0.022 | doramapimod -0.009 | ispinesib -0.073

EEA1 (UniProt Q15075)
inactive: [1] -0.007 | crizotinib -0.007 | [2] -0.014 | [3] -0.046 | duvelisib 0.006 | gandotinib 0.02 | tozasertib -0.012 | [4] -0.04 | doramapimod 0.002
active: ispinesib -0.22

DYRK1A isoform 2 (UniProt Q13627)
inactive: [1] 0.008 | crizotinib -0.181 | [2] 0.045 | [3] -0.107 | duvelisib -0.025 | gandotinib -0.102 | tozasertib -0.051 | [4] 0.042 | doramapimod 0.014 | ispinesib -0.059

DOCK8 (UniProt Q8NF50)
inactive: [1] 0.216 | crizotinib -0.011 | [2] -0.075 | duvelisib 0.038 | gandotinib 0.146 | tozasertib -0.119 | [4] -0.036 | doramapimod -0.004 | ispinesib -0.402
active: [3] 0.67

DNAH5 (UniProt Q8TE73)
inactive: [1] 0.049 | crizotinib 0.145 | [2] -0.007 | [3] -0.076 | duvelisib 0.117 | gandotinib 0.013 | tozasertib 0.082 | [4] -0.052 | doramapimod -0.031 | ispinesib 0.057

FAM50A (UniProt Q14320)
inactive: [1] 0.009 | crizotinib 0.129 | [2] 0.026 | [3] -0.06 | duvelisib -0.03 | gandotinib 0.147 | tozasertib 0.089 | [4] 0.092 | doramapimod -0.061 | ispinesib 0.095

DUS2 (UniProt Q9NX74)
UniProt Q9NX74, sequence (Q9NX74 whole entry, looked up): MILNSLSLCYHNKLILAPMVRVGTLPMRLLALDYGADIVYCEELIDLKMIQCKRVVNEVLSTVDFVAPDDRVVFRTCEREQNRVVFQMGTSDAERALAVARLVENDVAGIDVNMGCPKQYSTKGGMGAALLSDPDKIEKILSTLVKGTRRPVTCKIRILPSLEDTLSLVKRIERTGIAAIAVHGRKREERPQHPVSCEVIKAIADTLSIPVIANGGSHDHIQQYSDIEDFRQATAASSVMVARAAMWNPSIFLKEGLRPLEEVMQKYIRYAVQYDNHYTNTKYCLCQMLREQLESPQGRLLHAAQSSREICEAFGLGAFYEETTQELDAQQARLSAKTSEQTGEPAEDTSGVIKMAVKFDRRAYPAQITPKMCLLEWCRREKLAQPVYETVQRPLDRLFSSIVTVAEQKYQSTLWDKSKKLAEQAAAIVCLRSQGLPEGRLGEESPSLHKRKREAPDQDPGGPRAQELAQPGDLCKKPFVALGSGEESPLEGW
inactive: [1] -0.017 | crizotinib 0.048 | [2] 0.084 | [3] 0.045 | duvelisib 0.012 | gandotinib 0.036 | tozasertib -0.013 | [4] 0.062 | doramapimod -0.006 | ispinesib 0.097

DMXL1 (UniProt Q9Y485)
inactive: [1] -0.012 | crizotinib -0.092 | [2] 0.002 | [3] 0.048 | duvelisib -0.011 | gandotinib -0.013 | tozasertib -0.03 | [4] 0 | doramapimod 0.047 | ispinesib -0.217

EFCAB14 (UniProt O75071)
inactive: [1] 0.045 | [2] 0.083 | [3] 0.041 | duvelisib 0.006 | gandotinib -0.009 | tozasertib -0.097 | [4] -0.006 | doramapimod -0.01 | ispinesib -0.004
active: crizotinib -0.301

DDX46 (UniProt Q7L014)
inactive: [1] 0.12 | crizotinib 0.1 | [2] 0.185 | [3] -0.025 | duvelisib 0.144 | gandotinib -0.144 | tozasertib 0.109 | [4] 0.235 | doramapimod -0.087 | ispinesib 0.197

DNAH11 (UniProt Q96DT5)
inactive: [1] -0.054 | crizotinib 0.071 | [2] 0.062 | duvelisib 0.073 | gandotinib 0.104 | tozasertib -0.165 | [4] -0.069 | doramapimod 0.037 | ispinesib -0.125
active: [3] 0.695

EIF2AK1 (UniProt Q9BQI3)
inactive: [1] 0.023 | crizotinib 0.015 | [2] 0.015 | [3] 0.045 | duvelisib -0.007 | gandotinib 0.137 | tozasertib -0.028 | [4] 0.053 | doramapimod 0.068 | ispinesib -0.024

EVC2 (UniProt Q86UK5)
inactive: [1] 0.022 | crizotinib -0.061 | [2] -0.244 | [3] -0.209 | duvelisib -0.162 | gandotinib 0.071 | tozasertib 0.02 | [4] -0.052 | doramapimod 0 | ispinesib 0.065

DYNC1LI2 (UniProt O43237)
UniProt O43237, sequence (O43237 whole entry, looked up): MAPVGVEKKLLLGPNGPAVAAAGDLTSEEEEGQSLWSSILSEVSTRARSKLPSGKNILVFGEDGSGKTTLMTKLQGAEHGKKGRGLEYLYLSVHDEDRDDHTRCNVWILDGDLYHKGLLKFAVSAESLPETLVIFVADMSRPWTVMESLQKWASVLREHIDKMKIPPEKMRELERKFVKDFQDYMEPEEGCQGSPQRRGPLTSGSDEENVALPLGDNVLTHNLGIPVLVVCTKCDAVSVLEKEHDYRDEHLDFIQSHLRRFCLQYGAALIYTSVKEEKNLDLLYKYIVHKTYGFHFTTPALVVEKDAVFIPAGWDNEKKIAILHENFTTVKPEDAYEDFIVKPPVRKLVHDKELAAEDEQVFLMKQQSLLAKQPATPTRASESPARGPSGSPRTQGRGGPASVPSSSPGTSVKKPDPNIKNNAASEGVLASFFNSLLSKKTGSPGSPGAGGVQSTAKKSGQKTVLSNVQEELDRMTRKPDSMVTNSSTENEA
inactive: [1] 0.025 | crizotinib 0.079 | [2] -0.283 | [3] 0.393 | duvelisib -0.049 | gandotinib 0.235 | tozasertib 0.018 | [4] 0.054 | doramapimod -0.121 | ispinesib -0.026

DNM2 isoform 4 (UniProt P50570)
inactive: [1] -0.302 | crizotinib -0.087 | [2] -0.039 | [3] -0.087 | duvelisib 0.159 | gandotinib 0.126 | [4] 0.5 | doramapimod -0.203 | ispinesib 0.092

DCTPP1 (UniProt Q9H773)
UniProt Q9H773, sequence (Q9H773 whole entry, looked up): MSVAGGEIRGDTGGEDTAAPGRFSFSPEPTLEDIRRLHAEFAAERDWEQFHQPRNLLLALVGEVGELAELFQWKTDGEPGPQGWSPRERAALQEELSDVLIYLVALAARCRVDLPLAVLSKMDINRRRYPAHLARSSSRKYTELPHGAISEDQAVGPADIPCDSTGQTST
inactive: [1] -0.025 | crizotinib 0.142 | [2] 0.179 | [3] -0.177 | duvelisib 0.072 | gandotinib -0.004 | tozasertib 0.024 | [4] -0.064 | doramapimod -0.002 | ispinesib 0.203
